About 12,000 (3.5%) of roughly 340,000 compounds were called active. Roughly 18% stayed inconclusive and do not appear here. The call rests on the fitted dose curve; in most records, active means well fitted inhibition curve with a large enough effect; inconclusive means small, poorly fitted or top-dose-only effect, or another doubt; inactive means no such curve, though single readings can be large or run the other way. The entries come from a sample that favours actives as a whole.
Test: qHTS Assay for Inhibitors of Hepatitis C Virus (HCV)
Conditions: Huh7.5.1 HCVcc-Cre infection, luciferase reporter, 44 h; series mostly up to 41.8 µM; activity change, negative = inhibition: at the top concentration
Excerpt: Hepatitis C virus (HCV) infects about 200 million people in the world. Many infected people progress to chronic liver disease including cirrhosis with a risk of developing liver cancer. To date, there is no effective vaccine for hepatitis C. Current therapy based on interferon is only effective in about half of the patients and is associated with significant adverse effects. The fraction of people with HCV who can complete a successful treatment is estimated to be no more than 10 percent. Recent development of direct-acting antivirals against HCV, such as protease and polymerase inhibitors, is promising but still requires combination with peginterferon and ribavirin for maximal efficacy. In addition, these agents are associated with high rate of resistance and many have significant side effects. Due to the lack of a culture system for infectious HCV, the search for new HCV drugs has been greatly hampered. […] High-throughput screening (HTS) with an infectious HCV system would cover the complete spectrum of potentially druggable targets in all stages of HCV lifecycle, and would have more biological relevance than other cell-based assays. Moreover, targeting several key processes in the viral life cycle may not only increase antiviral efficacy; more importantly, it may also reduce the capacity of the virus to develop resistance to the compound. The goal of this project is to identify novel HCV inhibitors as new therapies for hepatitis C, using a highly sensitive and specific assay platform which is based on a HCV infectious cell culture system established in the laboratory and adapted for high-throughput HCV drug screen. NIH Chemical Genomics Center [NCGC] NIH Molecular Libraries Probe Centers Network [MLPCN] MLPCN Grant: MH095511 Assay Submitter (PI): Jake Liang, NIDDK
The assay will start with plating 1,000 cells/well in 3 µL volume and culture for 4 h. Then 23 nL of compounds from the library collection will be added to each well, followed by adding 2.5 µL of HCVcc-Cre virus (~ 0.5 moi) and further cultured for 44 h before the luciferase assay. A volume of 4.5 µL luciferase substrates will be added to each well and the plates will be incubated at room temperature for 15 min. and then read for 15 sec. for the luciferase activity
On the % scale 0 is the no-effect control and ±100 the full control effect.

Structure (SMILES)	activity change, negative = inhibition	Potency
COc1ccc2nc3n(c(=O)c2c1)-c1cc(C)ccc1C(=O)NC3Cc1ccc(O)cc1 (centres undefined)	15.7% (inactive)	–
CC(C)(C)OC(=O)C[C@@H]1C/C=C\C[C@@H](CC(=O)N(CCO)Cc2ccccc2)C(=O)N[C@H](Cc2ccccc2)COC1=O	14.1% (inactive)	–
CCOC(=O)C1(Cc2cccc(OC)c2)CCN(C(C)COC)CC1 (centres undefined)	10.8% (inactive)	–
COc1ccc(C(=O)Nc2ccc(CN3CCOCC3)cc2)cc1	3.24% (inactive)	–
CC(=O)Nc1ccc(C(=O)NNC(=O)CCCCC(=O)NNC(=O)c2ccc(NC(C)=O)cc2)cc1	10.3% (inactive)	–
CC(Sc1nncs1)C(=O)NCc1ccc2c(c1)OCO2 (centres undefined)	9.22% (inactive)	–
CN(CC(=O)NCCc1ccc(F)cc1)CC(=O)Nc1ccc(F)c(F)c1F	-17% (inactive)	–
N#CCCN(C(=O)COC(=O)c1ccc(S(=O)(=O)N2CCCCCC2)cc1)c1ccccc1	-2.62% (inactive)	–
CN(CCc1ccccc1)C(=O)c1cccc(NC(=O)Cc2cccc(NC(=O)C3CCCN(C(=O)CCc4ccccc4)C3)c2)c1 (centres undefined)	–	0.794 µM (active)
CC(=O)NCCC(=O)Nc1cc(S(=O)(=O)N2CCCCC2)ccc1Oc1cccc(C)c1	-8.53% (inactive)	–
O=C(N/N=C/c1c(Cl)[nH]c2ccccc12)c1sc2ccccc2c1Cl	–	10 µM (active)
CCCCCCCCn1c2c(c(=N)c3c1CCC3)CCCC2	–	3.98 µM (active)
Cc1cccc(NC(=O)c2sc3nc4c(c(-c5ccco5)c3c2N)CCC4)c1	-12.9% (inactive)	–
Cc1ccc(C(=O)CCC(=O)N(C)CC(=O)Nc2c(Cl)cccc2Cl)cc1	-24.2% (inactive)	–
Nc1nnc(SCC(=O)NCC(=O)Nc2ccc(F)c(F)c2F)s1	-23.5% (inactive)	–
O=C(c1ccc(F)cc1)N1CCC(C(=O)N2CCN(S(=O)(=O)c3ccccc3Br)CC2)CC1	15.5% (inactive)	–
c1ccc(CCc2ccccn2)cc1	21.4% (inactive)	–
CCOC(=O)C1(Cc2cccc(OC)c2)CCN(Cc2csc(C(C)=O)c2)CC1	–	22.4 µM (active)
Nc1cc(=O)n(Cc2ccccc2)c(=O)n1Cc1ccccc1	19.8% (inactive)	–
Cc1cc(C(=O)OCC(=O)N2C(C)CCCC2C)c2ccccc2n1 (centres undefined)	-14.7% (inactive)	–
Brc1ccc2nc(N3CCCC3)sc2c1	–	11.2 µM (active)
CC(=O)c1ccc(NC(=O)C2CCCN2S(=O)(=O)c2cccs2)cc1 (centres undefined)	8.62% (inactive)	–

Structure (SMILES)	activity change, negative = inhibition	Potency
Cc1ccc([C@@H]2CC=C(C(=O)O)[C@H](c3cccc(Cl)c3)N2S(=O)(=O)c2ccc(C)cc2)cc1	23.6% (inactive)	–
Cc1csc(NC(=O)C2=COCCO2)n1	-13.4% (inactive)	–
COC(=O)c1ccc(CSc2ccc(S(=O)(=O)N3CCCCC3)cn2)cc1	-14.1% (inactive)	–
CCOc1cc(C=NNC(=O)CCCC(=O)NN=Cc2ccc(O)c(OCC)c2)ccc1O	11.1% (inactive)	–
COC(=O)[C@@]1(C)[C@H]2C(=O)N(Cc3ccccc3)C(=O)[C@H]2[C@H]2CN=C(SCC3CC3)N21	-7.38% [at 8.37 µM] (inactive)	–
CCCn1c(C)cc(-c2csc(NC(=O)CCc3nc4ccccc4c(=O)[nH]3)n2)c1C	-6.01% [at 8.37 µM] (inactive)	–
Cc1cc(C)n(CC(O)COc2ccc(C(C)(C)C)cc2)n1 (centres undefined)	12.2% (inactive)	–
CC(NC(=O)c1ccccc1)C(=O)OCC(=O)Nc1cccc(S(=O)(=O)N2CCCC2)c1 (centres undefined)	11.6% (inactive)	–
CCOc1ccc(S(=O)(=O)Nc2cccc(C(=O)NCC3(N4CCCCC4)CCCCC3)c2)cc1	–	12.6 µM (active)
O=C(CSc1nc2[nH]ncc2c(=O)n1-c1ccccc1)N1CCCc2ccccc21	-4.01% (inactive)	–
COc1ccc(C(=O)OCC(=O)c2ccc(Cl)s2)c(OC)c1OC	–	2.51 µM (active)
CN(CC(=O)O)C(=O)c1ccccc1	-4.81% (inactive)	–
CCCCn1c(N)c(N(CC(C)C)C(=O)c2cccc(S(=O)(=O)N3CC(C)OC(C)C3)c2)c(=O)[nH]c1=O (centres undefined)	-10.1% (inactive)	–
CCCN(C(=O)c1nc2nccc(C)n2n1)c1c(N)n(Cc2ccccc2)c(=O)[nH]c1=O	-3.26% (inactive)	–
O=C1C=C(c2ccnc3cc(Cl)ccc23)C[C@@H](c2ccc3c(c2)OCO3)C1	–	3.16 µM (active)
O=C(O)C1CCN(S(=O)(=O)N2CCOCC2)CC1	–	22.4 µM (active)
Cc1ccc(-n2ncc3c(=O)n(-c4ccc(C)c(C)c4)c(-c4ccco4)nc32)cc1	–	3.98 µM (active)
COc1ccc(C(=O)Nc2cc(S(=O)(=O)N3CCCC3)ccc2Cl)cc1	-7.01% (inactive)	–
CN(C(=O)c1cccc(NC(=O)Cc2ccc(NC(=O)C3CCN(C(=O)C4CCCCC4)CC3)cc2)c1)C1CCC1	-11.4% [at 8.37 µM] (inactive)	–
N#CC1=C(N)Oc2cc(N)ccc2C1c1ccccc1 (centres undefined)	-25.3% (inactive)	–
COc1ccc(S(=O)(=O)N2C[C@H]3CON(C)[C@H]3C[C@H]2c2cccc(Br)c2)cc1	28% [at 8.37 µM] (inactive)	–
CCN1C(=O)/C(=C\N2CCN(c3cccc(Cl)c3)CC2)SC1=S	-4.91% (inactive)	–

Structure (SMILES)	activity change, negative = inhibition	Potency
CC(=O)c1sc(NC(=O)CCCOc2ccccc2C)nc1C	-14.9% (inactive)	–
CCCCCCCCCCOC(=O)Cn1c(COc2ccc(C)cc2)[n+](C)c2ccccc21	–	31.6 µM (active)
CC1CCCCC1NC(=O)COc1ccc(C#N)cc1 (centres undefined)	11.6% (inactive)	–
CCCCCCC(=O)Nc1nc(C)c(-c2csc(Nc3cc(Cl)ccc3OC)n2)s1	-20.7% (inactive)	–
Cc1nc2sc(C(c3ccco3)N3CCOCC3)c(O)n2n1 (centres undefined)	0.269% (inactive)	–
Cc1cccc(N2CC(C(=O)Nc3ccccc3N3CCCC3)CC2=O)c1C (centres undefined)	-0.701% (inactive)	–
CC/C(=C(/c1ccccc1)c1ccc(OCC[N+](C)(C)C)cc1)c1ccccc1	3.46% (inactive)	–
COc1ccc(CNC(=O)COC(=O)C2=Cc3ccccc3OC2)cc1	5.91% (inactive)	–
Cc1sc2ncnc(N3CCC(C(=O)Nc4ccc(F)cc4Cl)CC3)c2c1C	–	11.2 µM (active)
Cc1ccc(S(=O)(=O)N2CCC(C(=O)N3CCCCCCC3)CC2)cc1	19.1% (inactive)	–
c1ccc(-c2c[nH]c(-c3ccccc3)c2)cc1	-6.21% (inactive)	–
C[C@H](CO)N1C[C@H](C)[C@@H](CN(C)C(=O)Nc2ccc3c(c2)OCO3)Oc2c(cccc2N(C)C)C1=O	4.83% (inactive)	–
O=C(CSc1nc2ccccc2c(=O)n1CCCO)N1CCc2ccccc21	-6.38% (inactive)	–
Nc1ncnc2c1ncn2[C@@H]1O[C@H](CNCc2cccn2-c2nccs2)[C@@H](O)[C@H]1O	7.72% (inactive)	–
COC(=O)c1ccc(/C=C/c2c(-c3ccc(OC)cc3)sc3ccccc23)cc1	20.7% (inactive)	–
CC(=O)c1cccc(CN2CCC(CO)(Cc3ccccc3)CC2)c1	-1.38% (inactive)	–
Cc1ccc(OC(=O)c2cc3ccccc3o2)cc1	4.88% (inactive)	–
Cc1cc(Nc2ccccc2)n(C(=O)c2ccc(N)cc2)n1	–	12.6 µM (active)
c1ccc(CSCCc2ccncc2)cc1	-1.66% (inactive)	–
O=C(OCC(=O)N1CCN(C(=O)c2ccco2)CC1)c1c(Cl)cccc1Cl	16.5% (inactive)	–
